{
  "source": "paper PMC5540273",
  "about": "(PLoS ONE, 2017);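 further: KINOMEscan kinase panel screen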",
  "data": [
    {"test_system": "T1, AMPK-alpha1", "T1 construct": "gene PRKAA1", "details": "concentration: 1 μM, replicates: in singlicate; n = 1", "units": {"%Inh": "%"}, "values": [
      {"smiles": "Fc1cccc(COc2ccc(Nc3ncnc4cc[nH]c34)cc2Cl)c1", "%Inh": 4},
      {"smiles": "COc1cc2ncnc(Nc3ccc(OCc4ccccc4Br)c(Cl)c3)c2cc1OC.Cl", "note": "[GI261590]", "%Inh": 11},
      {"smiles": "CCn1c(-c2ccncc2)nc2cnccc21", "note": "[SB-735216]", "%Inh": 0},
      {"smiles": "FC(F)(F)c1ccc(-c2nn3ncccc3c2-c2ccnc(Nc3cccc(C(F)(F)F)c3)n2)cc1", "note": "[GW828205]", "%Inh": 12},
      {"smiles": "CNc1nccc(-c2c(-c3ccc(F)cc3)ncn2C2CCN(C)CC2)n1", "note": "[SB-222903]", "%Inh": 0},
      {"smiles": "Cl.c1ccc(Cn2ncc3cc(Nc4ncnc5ccccc45)ccc32)cc1", "note": "[GW273749]", "%Inh": 0},
      {"smiles": "Cc1ccc(NC(=O)c2cccc(C#N)c2)cc1-c1ccc(C(=O)Nc2ccncc2)cc1", "note": "[GSK1398463]", "%Inh": 0},
      {"smiles": "COC(=O)c1c(-c2ccccc2)c2cc(Cl)ccc2c(=O)n1Cc1ccc(S(C)(=O)=O)cc1", "%Inh": 7},
      {"smiles": "COc1ccc(Nc2nccc(N3CCC(NC(=O)Nc4ccc5c(c4)OCO5)C3)n2)cc1", "note": "(centres unmarked) [GSK1379745]", "%Inh": 24},
      {"smiles": "COc1ccc(Nc2nccc(N3CCC(NC(=O)c4cccc(NC(C)=O)c4)C3)n2)cc1", "note": "(centres unmarked) [GSK1379732]", "%Inh": 5},
      {"smiles": "Cl.Cn1ccc(-c2cccc(Nc3ccnc4cc(-c5nccs5)ccc34)c2)n1", "note": "[GW525701]", "%Inh": 0},
      {"smiles": "c1ccc(-c2ccc3c(-c4ccnc(Nc5ccc6c(c5)OCCO6)n4)cnn3n2)cc1", "note": "[GW818941]", "%Inh": 19},
      {"smiles": "O=C(c1ccc(-c2cc(-c3c[nH]nc3-c3ccccn3)ccn2)cc1)N1CCCC1", "note": "[GW792479]", "%Inh": 0},
      {"smiles": "Cc1ccc(C)c(NC(=O)NCCNc2ccnc(Nc3ccc(F)cc3)n2)c1", "note": "[GSK1379878]", "%Inh": 10},
      {"smiles": "Cn1ccc2ncnc(Nc3ccc(Oc4cccc(Cl)c4)c(Cl)c3)c21", "%Inh": 18},
      {"smiles": "CCC(CC)(CC)n1cnc2c(N)ncnc21", "note": "[SKF-97620]", "%Inh": 8},
      {"smiles": "COc1ccc(NC(=O)c2ccc(-c3cc(-c4nnc(C)o4)ccc3C)cc2)cc1", "note": "[GW595885]", "%Inh": 0},
      {"smiles": "CN1CCC(n2cnc(-c3ccc(F)cc3)c2-c2ccnc(NC3CCNCC3)n2)CC1", "note": "[SB-229482]", "%Inh": 0},
      {"smiles": "Cn1ccc2ncnc(Oc3ccc(NC(=O)Nc4cccnc4)c(Cl)c3)c21", "%Inh": 4},
      {"smiles": "CC(=O)Nc1n[nH]c2ncc(-c3ccccc3)cc12", "note": "[SB-548492]", "%Inh": 10},
      {"smiles": "CS(=O)(=O)CCNCc1nc(-c2ccc3ncnc(Nc4ccc(OCc5cccc(F)c5)c(Cl)c4)c3c2)cs1.Cl", "note": "[GW583340]", "%Inh": 0},
      {"smiles": "O=C(Nc1ccccc1F)NC1CCN(c2ccnc(Nc3ccc(F)cc3)n2)C1", "note": "(centres unmarked) [GSK1379722]", "%Inh": 2},
      {"smiles": "Cc1cccc(-c2nc(Nc3ccc4[nH]nnc4c3)c3ccccc3n2)n1", "note": "[GW867587]", "%Inh": 0},
      {"smiles": "Clc1cccc(-c2nc(Nc3ccncc3)c3ccccc3n2)c1", "note": "[GW873004]", "%Inh": 30},
      {"smiles": "CCCc1ccc(S(=O)(=O)NC2CCN(c3ccnc(Nc4ccc(OC)cc4)n3)C2)cc1", "note": "(centres unmarked) [GSK1379737]", "%Inh": 0},
      {"smiles": "CCc1nc(-c2cccc(N(C)S(=O)(=O)c3ccccc3)c2)c(-c2ccnc(Nc3ccc(N4CCN(C(C)=O)CC4)nc3)n2)s1", "note": "[GSK1645895]", "%Inh": 0},
      {"smiles": "Nc1n[nH]c2nnc(-c3ccccc3)cc12", "note": "[SB-517389]", "%Inh": 0},
      {"smiles": "O=C(Nc1n[nH]c2nc(-c3ccco3)c(Br)cc12)c1ccc(CN2CCCC2)cc1.O=C(O)[C@H](O)[C@@H](O)C(=O)O", "note": "[SB-742352]", "%Inh": 0},
      {"smiles": "CC(C)(C)OC(=O)NC1CCCN(c2cc(-c3ccc4c(N)n[nH]c4c3)nc(N)n2)C1", "note": "(centres unmarked) [GSK2286096]", "%Inh": 0},
      {"smiles": "FC(F)(F)c1cc(Nc2nccc(-c3c(-c4ccc(Cl)cc4)nn4ncccc34)n2)ccc1Cl", "note": "[GW829351]", "%Inh": 0},
      {"smiles": "O=C(Nc1ccccc1)Nc1ccc(Oc2ccc3nccn3n2)cc1", "%Inh": 25},
      {"smiles": "COc1ccc(-c2oc3ncnc(N)c3c2-c2ccc(OC)cc2)cc1", "note": "[SB-589132]", "%Inh": 0},
      {"smiles": "OCCOCCn1ccc2ncnc(Nc3ccc(Oc4cccc(Cl)c4)c(Cl)c3)c21", "%Inh": 0},
      {"smiles": "CNc1nccc(-c2c(-c3ccc(F)cc3)ncn2CCCN2CCOCC2)n1", "note": "[SB-222516]", "%Inh": 0},
      {"smiles": "NC(=O)c1sc(-n2cnc3ccccc32)cc1OCc1ccccc1F", "note": "[GSK1024306]", "%Inh": 6}
    ]},
    {"test_system": "T2, AMPK-alpha2", "T2 construct": "gene PRKAA2", "details": "concentration: 1 μM, replicates: in singlicate; n = 1", "units": {"%Inh": "%"}, "values": [
      {"smiles": "Fc1cccc(COc2ccc(Nc3ncnc4cc[nH]c34)cc2Cl)c1", "%Inh": 0},
      {"smiles": "COc1cc2ncnc(Nc3ccc(OCc4ccccc4Br)c(Cl)c3)c2cc1OC.Cl", "note": "[GI261590]", "%Inh": 0},
      {"smiles": "CCn1c(-c2ccncc2)nc2cnccc21", "note": "[SB-735216]", "%Inh": 5},
      {"smiles": "FC(F)(F)c1ccc(-c2nn3ncccc3c2-c2ccnc(Nc3cccc(C(F)(F)F)c3)n2)cc1", "note": "[GW828205]", "%Inh": 0},
      {"smiles": "CNc1nccc(-c2c(-c3ccc(F)cc3)ncn2C2CCN(C)CC2)n1", "note": "[SB-222903]", "%Inh": 16},
      {"smiles": "Cl.c1ccc(Cn2ncc3cc(Nc4ncnc5ccccc45)ccc32)cc1", "note": "[GW273749]", "%Inh": 0},
      {"smiles": "Cc1ccc(NC(=O)c2cccc(C#N)c2)cc1-c1ccc(C(=O)Nc2ccncc2)cc1", "note": "[GSK1398463]", "%Inh": 15},
      {"smiles": "COC(=O)c1c(-c2ccccc2)c2cc(Cl)ccc2c(=O)n1Cc1ccc(S(C)(=O)=O)cc1", "%Inh": 0},
      {"smiles": "COc1ccc(Nc2nccc(N3CCC(NC(=O)Nc4ccc5c(c4)OCO5)C3)n2)cc1", "note": "(centres unmarked) [GSK1379745]", "%Inh": 24},
      {"smiles": "COc1ccc(-c2nc3n(c2-c2ccncc2)CCC3)cc1", "note": "[SKF-104493]", "%Inh": 0},
      {"smiles": "COc1ccc(Nc2nccc(N3CCC(NC(=O)c4cccc(NC(C)=O)c4)C3)n2)cc1", "note": "(centres unmarked) [GSK1379732]", "%Inh": 0},
      {"smiles": "Cl.Cn1ccc(-c2cccc(Nc3ccnc4cc(-c5nccs5)ccc34)c2)n1", "note": "[GW525701]", "%Inh": 14},
      {"smiles": "c1ccc(-c2ccc3c(-c4ccnc(Nc5ccc6c(c5)OCCO6)n4)cnn3n2)cc1", "note": "[GW818941]", "%Inh": 25},
      {"smiles": "O=C(c1ccc(-c2cc(-c3c[nH]nc3-c3ccccn3)ccn2)cc1)N1CCCC1", "note": "[GW792479]", "%Inh": 12},
      {"smiles": "Cc1ccc(C)c(NC(=O)NCCNc2ccnc(Nc3ccc(F)cc3)n2)c1", "note": "[GSK1379878]", "%Inh": 0},
      {"smiles": "Cn1ccc2ncnc(Nc3ccc(Oc4cccc(Cl)c4)c(Cl)c3)c21", "%Inh": 20},
      {"smiles": "CCC(CC)(CC)n1cnc2c(N)ncnc21", "note": "[SKF-97620]", "%Inh": 54},
      {"smiles": "COc1ccc(NC(=O)c2ccc(-c3cc(-c4nnc(C)o4)ccc3C)cc2)cc1", "note": "[GW595885]", "%Inh": 14},
      {"smiles": "CN1CCC(n2cnc(-c3ccc(F)cc3)c2-c2ccnc(NC3CCNCC3)n2)CC1", "note": "[SB-229482]", "%Inh": 12},
      {"smiles": "Cn1ccc2ncnc(Oc3ccc(NC(=O)Nc4cccnc4)c(Cl)c3)c21", "%Inh": 9},
      {"smiles": "CC(=O)Nc1n[nH]c2ncc(-c3ccccc3)cc12", "note": "[SB-548492]", "%Inh": 1},
      {"smiles": "CS(=O)(=O)CCNCc1nc(-c2ccc3ncnc(Nc4ccc(OCc5cccc(F)c5)c(Cl)c4)c3c2)cs1.Cl", "note": "[GW583340]", "%Inh": 0},
      {"smiles": "O=C(Nc1ccccc1F)NC1CCN(c2ccnc(Nc3ccc(F)cc3)n2)C1", "note": "(centres unmarked) [GSK1379722]", "%Inh": 21},
      {"smiles": "Cc1cccc(-c2nc(Nc3ccc4[nH]nnc4c3)c3ccccc3n2)n1", "note": "[GW867587]", "%Inh": 0},
      {"smiles": "Clc1cccc(-c2nc(Nc3ccncc3)c3ccccc3n2)c1", "note": "[GW873004]", "%Inh": 9},
      {"smiles": "CCCc1ccc(S(=O)(=O)NC2CCN(c3ccnc(Nc4ccc(OC)cc4)n3)C2)cc1", "note": "(centres unmarked) [GSK1379737]", "%Inh": 0},
      {"smiles": "CCc1nc(-c2cccc(N(C)S(=O)(=O)c3ccccc3)c2)c(-c2ccnc(Nc3ccc(N4CCN(C(C)=O)CC4)nc3)n2)s1", "note": "[GSK1645895]", "%Inh": 0},
      {"smiles": "Nc1n[nH]c2nnc(-c3ccccc3)cc12", "note": "[SB-517389]", "%Inh": 16},
      {"smiles": "O=C(Nc1n[nH]c2nc(-c3ccco3)c(Br)cc12)c1ccc(CN2CCCC2)cc1.O=C(O)[C@H](O)[C@@H](O)C(=O)O", "note": "[SB-742352]", "%Inh": 8},
      {"smiles": "CC(C)(C)OC(=O)NC1CCCN(c2cc(-c3ccc4c(N)n[nH]c4c3)nc(N)n2)C1", "note": "(centres unmarked) [GSK2286096]", "%Inh": 0},
      {"smiles": "FC(F)(F)c1cc(Nc2nccc(-c3c(-c4ccc(Cl)cc4)nn4ncccc34)n2)ccc1Cl", "note": "[GW829351]", "%Inh": 0},
      {"smiles": "O=C(Nc1ccccc1)Nc1ccc(Oc2ccc3nccn3n2)cc1", "%Inh": 0},
      {"smiles": "COc1ccc(-c2oc3ncnc(N)c3c2-c2ccc(OC)cc2)cc1", "note": "[SB-589132]", "%Inh": 10},
      {"smiles": "OCCOCCn1ccc2ncnc(Nc3ccc(Oc4cccc(Cl)c4)c(Cl)c3)c21", "%Inh": 0},
      {"smiles": "CNc1nccc(-c2c(-c3ccc(F)cc3)ncn2CCCN2CCOCC2)n1", "note": "[SB-222516]", "%Inh": 9},
      {"smiles": "NC(=O)c1sc(-n2cnc3ccccc32)cc1OCc1ccccc1F", "note": "[GSK1024306]", "%Inh": 0}
    ]}
  ]
}
